Test results reported in PubChem BioAssay (NCATS).
Inconclusive results are not listed. A call without a number means that no potency is given here. Activity calls are given as the source filed them. Calls follow the shape of the dose curve; as a rule, active = well fitted inhibition curve with a large enough effect; inconclusive = small, poorly fitted or top-dose-only effect; inactive = flat fitted curve, though single readings scatter.

These compounds were tested against Calcium and integrin-binding protein 1 (Homo sapiens) (UniProt Q99828) (assay: Primary qHTS for Identification of Calcium Integrin Binding Protein 1 (CIB1) Competitor (AID 1508620;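 also: GST tagged CIB1 binding a fluorescein labelled alphaIIb integrin peptide tracer; top concentration of the series differs between compounds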)). Conditions: CIB1-GST / FITC-alphaIIb peptide fluorescence polarization; series mostly up to 114 µM.
Outline: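 CIB1-GST (1 uM final) and compound incubated 15 min at room temperature before adding FITC-alphaIIb peptide tracer (100 nM final). Competition for binding read by fluorescence polarization (ex 480, em 540) after another 15 min at room temperature.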

Calcium and integrin-binding protein 1 (Homo sapiens), sequence (Q99828 whole entry, looked up): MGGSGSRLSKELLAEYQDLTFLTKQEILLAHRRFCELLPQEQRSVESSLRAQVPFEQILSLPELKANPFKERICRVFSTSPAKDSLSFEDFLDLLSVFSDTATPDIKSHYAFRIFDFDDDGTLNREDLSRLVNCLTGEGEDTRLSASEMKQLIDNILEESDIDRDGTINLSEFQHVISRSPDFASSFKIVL

Structure (SMILES) | Potency
CCN(Cc1ccccc1)c1ccc(Br)cn1 | inactive
Cc1ccc(C2=NN(CC(=O)N(C)C(C)c3ccco3)C(=O)C2)cc1 (stereo not given) | inactive
CN(C)c1cccc(-c2cnc(N3CCC(C(N)=O)CC3)nc2)c1 | inactive
Cc1csc(CNc2ncnc3cc(-c4ccc5c(c4)OCO5)ccc23)n1 | inactive
Cn1nnnc1Sc1ncnc2scc(-c3ccc(C(F)(F)F)cc3)c12 | inactive
Fc1ccccc1-c1nc(-c2ccc(-c3nn[nH]n3)cc2)no1 | inactive
NC(=O)c1cccc(-c2noc(-c3ccccc3C(F)(F)F)n2)c1 | inactive
O=C(N1Cc2ccc(Nc3nn4c(=O)c5ccccc5nc4s3)cc2C1)C(F)(F)F | inactive
CC(C)(C)n1cnc2cc(C(=O)N3CCCCC3)ccc21 | inactive
Cc1ccc(-n2cnc3cc(C(=O)N4CCCCC4)ccc32)cc1 | inactive
COc1ccc2c(c1)Oc1ncn(CCN3CCOCC3)c(=N)c1C2c1ccc(OC)c(OC)c1 (stereo not given) | inactive
O=C(Nc1ncc([S+](=O)([O-])N2CCOCC2)s1)c1cccc(Br)c1 | inactive
Cc1sc(NC(=O)Cc2ccc3c(c2)OCO3)nc1-c1ccc2c(c1)CCN2C(=O)c1ccccc1F | inactive
COc1ccc(-c2nc3ccccc3n2Cc2ccccc2)cc1COc1ccc(NC(C)=O)cc1 | inactive
O=C1Cc2cc(S(=O)(=O)N3CCN(c4ccc(CO)cc4)CC3)ccc2N1 | inactive
CCOC(=O)CCCC(=O)Nc1ncnc2c1C(c1ccccc1)c1c(ccc3ccccc13)O2 (stereo not given) | inactive
O=S1(=O)N=C(Sc2ccc3c(c2)OCCO3)c2ccccc21 | inactive
Cc1nnc(-c2cnn(C)c2N)n1CCc1ccccc1 | inactive
CN(C)c1cnc2c(O)ccc([S+](=O)([O-])Nc3ccccc3F)c2c1 | inactive
Cn1ccc2cc(-c3ccc4ncnc(NCc5cccnc5)c4c3)ccc21 | inactive

Structure (SMILES) | Potency
FC1(F)Oc2ccc(-c3ccc4ncnc(NCc5cccs5)c4c3)cc2O1 | inactive
O=C1CCCC2=C1C(c1[nH]ncc1Cl)N=C(Nc1nc3ccccc3s1)N2 (stereo not given) | inactive
O=C(NC1CCCc2c1cnn2-c1ccc(F)cc1F)c1ccc(C(=O)c2ccccc2)cc1 (stereo not given) | inactive
O=S(=O)(c1ccc2c(c1)OCCO2)N1CCN(S(=O)(=O)c2cc(F)c(Br)cc2F)CC1 | inactive
COC(=O)c1ccc(Nc2nc(-c3ccncc3)nc3ccccc23)cc1OC | inactive
N#Cc1ccc(NC(=O)Nc2nnc(-c3ccncc3)s2)c(Cl)c1 | inactive
CN(C)CCCNc1ncnc2ccc(-c3ccc4c(c3)OCO4)cc12 | inactive
FC(F)(F)c1cccc(N2CCN(C(=S)Nc3cccnc3)CC2)c1 | inactive
COc1ccc(NC(=O)c2[nH]c(C)c(C(C)=O)c2C)cc1S(=O)(=O)Nc1cccc(C#N)c1 | inactive
Cc1ccc(-c2ccc(=O)n(CC(=O)NCCc3ncc[nH]3)n2)cc1 | inactive
Cc1cc(NC(=O)c2ccc([S+](=O)([O-])NCc3ccc(Cl)c(Cl)c3)cc2)no1 | inactive
CCOC(=O)c1c(/C=N/Nc2ccccc2)c2sc(C)cc2n1C | inactive
O=C(O)c1ccc(-c2noc(-c3ccccc3F)n2)cc1 | inactive
COc1ccc([S+](=O)([O-])Nc2ccc(-c3nc4ccccc4[nH]3)cc2)cc1OC | inactive
O=C(O)c1ccc(-c2ccc3ncnc(NCCc4cnc[nH]4)c3c2)o1 | inactive
O=C(c1ccccc1O)N(Cc1ccccc1)Cc1ccccc1 | inactive
O=S(=O)(Nc1cccc2ccccc12)c1ccc(NCc2ccc(Br)cc2O)cc1 | inactive
CCOc1cc(CCNC(=O)c2cc3sccc3n2Cc2ccccc2)cc(F)c1OCC | inactive
O=C1NS(=O)(=O)c2cc3c(cc21)C(=O)NS3(=O)=O | inactive
Nc1nc(NCc2ccc(-c3ccnc(C(F)(F)F)c3)cc2)c2ccccc2n1 | inactive
